TrxR1 substrate: qHTS Assay for Substrates of Mammalian Selenoprotein Thioredoxin Reductase 1 (TrxR1): qHTS. Thioredoxin reductase 1, cytoplasmic (Rattus norvegicus), O89049. purified TrxR1 substrate turnover, NADPH consumption readout. Potency, µM (highest dose often 114 µM), for the others: at the top dose activity change, negative = substrate turnover. 390,000 compounds, 0.01% hits. AID 588456, 2011; note: potency is the fitted concentration of half-maximal effect; nearly all actives have a fitted effect of over 50% in size
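Rat TrxR1, dispensed at 90 nM, was prereduced with 400 uM NADPH (final) for 5 min at ~22 deg C, then incubated with compound 15 min before 400 uM selenite. A first-read NADPH fluorescence drop versus no-compound background flagged substrates.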
rTrxR1 inhibitor: qHTS Assay for Inhibitors of Mammalian Selenoprotein Thioredoxin Reductase 1 (TrxR1): qHTS; AID 588453, 2011; recombinant rTrxR1, NADPH fluorescence consumption, selenite substrate; Thioredoxin reductase 1, cytoplasmic (Rattus norvegicus), O89049; Potency, µM (doses to about 114 µM), without a hit: top-dose activity change, negative = inhibition, usual class: inhibitors; 390,000 compounds, 1% hits; note: potency is the fitted concentration of half-maximal effect; nearly all actives have a fitted effect of over 65% in size
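Rat TrxR1 (90 nM in the dispensed reagent) was pre-reduced with 400 uM NADPH for 5 min at room temperature, then incubated with compound for 15 min. After 400 uM selenite was added, NADPH fluorescence (Ex 340/Em 450 nm) was followed for 8 min.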
PKM2 activator: qHTS Assay for Activators of Human Muscle isoform 2 Pyruvate Kinase. 260,000 compounds, 0.34% hits. AID 1631, 2009. Potency, µM (top dose mostly 57.5 µM), inactives show top-dose activation, hits mostly activators. Pyruvate kinase PKM (Homo sapiens), P14618. purified PKM2, Kinase-Glo ATP luminescence, activation; response scale: 0% is enzyme alone, no compound; note: potency is the fitted concentration of half-maximal effect; nearly all actives have a fitted effect of over 55% in size
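Purified hPK-M2 (>95% pure) converted ADP (0.1 mM final) to ATP with 0.5 mM PEP in 50 mM imidazole pH7.2, KCl, MgCl2, Tween 20, BSA; 1 h at room temperature. ATP detected by Kinase-Glo luminescence.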
PI4K2A inh: qHTS for small molecular inhibitors of PI4K2A; Phosphatidylinositol 4-kinase type 2-alpha (Homo sapiens), Q9BTU6; purified PI4K2A, ADP-Glo luminescence, 1 h; hits give low values; activity change, negative = inhibition, % at 76.9 µM; 420,000 compounds, 0.13% hits; AID 1346378, 2018; in the data active = activity change below about -50%; inconclusive = mostly about -30% to -49%;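 note: -100% = wells without enzyme as full effect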
Target sequence (Q9BTU6 whole entry, looked up): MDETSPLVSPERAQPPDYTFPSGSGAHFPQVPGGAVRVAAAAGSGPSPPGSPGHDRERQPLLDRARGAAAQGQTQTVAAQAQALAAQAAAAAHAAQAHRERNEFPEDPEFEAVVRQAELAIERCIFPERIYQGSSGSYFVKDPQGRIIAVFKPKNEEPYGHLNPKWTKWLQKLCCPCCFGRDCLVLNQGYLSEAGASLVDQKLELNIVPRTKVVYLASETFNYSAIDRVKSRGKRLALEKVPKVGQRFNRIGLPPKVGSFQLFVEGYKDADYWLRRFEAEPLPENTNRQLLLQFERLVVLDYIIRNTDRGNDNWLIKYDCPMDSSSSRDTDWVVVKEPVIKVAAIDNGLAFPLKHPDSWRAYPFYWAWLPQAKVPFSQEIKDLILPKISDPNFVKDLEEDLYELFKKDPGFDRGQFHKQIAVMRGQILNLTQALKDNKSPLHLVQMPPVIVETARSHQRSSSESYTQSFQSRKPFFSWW
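PI4K2A activity was measured by ADP-Glo luminescence: enzyme (4 ug/mL stock) and phosphatidylinositol (1.2 mM stock) in Tris pH 7.5/MgCl2/EGTA/Triton X-100 buffer were reacted with ATP (300 microM stock) for one hour at ambient temperature.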
GALK inh: qHTS Assay for Inhibitors of Human Galactokinase (GALK); P51570; Purified GALK, Kinase-Glo residual ATP luminescence; Potency, µM (series often up to 57.5 µM), inactives show at the highest dose activity change, negative = inhibition, actives largely listed as inhibitors; 270,000 compounds, 0.007% hits; note: potency is the fitted concentration of half-maximal effect
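Kinase-Glo Plus luminescence measured ATP left after a 1 h room-temperature reaction. The reaction used 5 nM GALK, 100 uM galactose and 35 uM ATP at pH 8.0 (20 mM HEPES, 5 mM MgCl2, 60 mM NaCl, 1 mM DTT, 0.01% BSA).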
Starred values were filed as active, the others as inactive; ? = inconclusive; / = not tested or not shown; [ ] = dose if it differs, or a comment. Sampled rows, rich in hits. Any-hit rate of the full collection: about 1.2%. Unless noted, calls come from the whole dose curve; as a rule, active = well fitted curve in the direction sought with a large enough effect; inconclusive = small, poorly fitted or top-dose-only effect, or another doubt; inactive = no such curve, though single readings can be large; an effect the other way counts as inactive or inconclusive. Unless noted, % is set by controls: 0 for no effect and ±100 for the full control effect.

SMILES | TrxR1 substrate | rTrxR1 inhibitor | PKM2 activator | PI4K2A inh | GALK inh
C=CCN1C(=O)[C@@H](CC(=O)NCC23CC4CC(CC(C4)C2)C3)[C@]2(C(=O)OCC)CCCCC/C=C/12 | / | / | / | 4 | /
O=C(O)CCc1ccc(-c2ccccc2)n1-c1cccc(C(=O)O)c1 | 3% | 45µM* | / | -3 | -3%
Cc1ccc(-c2ccc(NC(=O)C3C4C=CC(C4)C3C(=O)O)cc2)o1 (stereo unspecified) | -11% | 22µM* | 16% | -4 | -1%
COC(CN(C(=O)CCl)C(C(=O)NC1CCCCC1)c1ccc(Cl)cc1)OC (stereo unspecified) | -10% | 35µM* | 0% | 3 | 1%
CCc1ccc(C(=O)Cn2ncc(Cl)c(Cl)c2=O)cc1 | 6% | -30% | -1% | -12 | -1%
COc1cc2c(cc1NC(=O)CSc1nnc(Cc3cccs3)n1Cc1ccco1)oc1ccccc12 | 2%[57.1 µM] | 14µM* | 1% | -5 | -2%
CCc1ccc(-c2nc3c(=O)n(C)c(=O)nc-3n(CC)n2)cc1 | 35µM* | -16% | / | / | /
O=C(NC1CCCCN(Cc2cccc(C(F)(F)F)c2)C1=O)c1c(F)cccc1F (stereo unspecified) | / | / | / | 0 | /
COC(=O)c1cccc(Cn2c(Cl)c(/C=N/Nc3ccccc3C)sc2=O)c1 | -13% | 22µM* | -2% | 24 | 0%
CC(=O)OC[C@H]1O[C@@H](O/N=C/[C@@H](C)[C@H](OCc2ccccc2)C(C)C)[C@H](OC(C)=O)[C@@H](OC(C)=O)[C@@H]1OC(C)=O | / | / | -14% | / | /
COc1cc(Br)c(C(=O)c2nccc3cc(OC)c(OC)cc23)cc1OC | -3% | 22% | -9% | -52* | -1%
CC(=O)OCCN(C)c1cc(SC(C)C)c2nonc2c1[N+](=O)[O-] | 9%[57.1 µM] | 3.2µM* | / | -2 | -1%
CNCC(O)COc1ccccc1 (stereo unspecified) | -4% | 71µM* | -3% | 4 | -3%
O=C(NC(NC1CCS(=O)(=O)C1)C(=O)c1cccs1)c1ccccc1 (stereo unspecified) | -4% | -17% | 1% | 5 | -7%
O=C(/C=C/c1ccccc1)N1CCC(c2ccccc2)C1 (stereo unspecified) | 2% | 11% | -7% | -1 | 0%
CN(C)c1ccc(N=Nc2nc3ccccc3n2C)cc1 | -1% | ? | -60% | -70* | 20%
COC(=O)c1scc(-c2ccc(C)cc2)c1S(=O)(=O)Nc1cc(OC)c(OC)c(OC)c1 | -3%[57.1 µM] | 6%[57.1 µM] | / | 0 | /
O=C1/C(=C\c2ccco2)CCC/C1=C\c1ccco1 | -6% | 2.2µM* | 17% | -28 | 0%
CC(C)C1Nc2ccc(C(=O)O)cc2C2C=CCC21 (stereo unspecified) | 10%[57.1 µM] | ? | -1% | -7 | -2%
CC1CCN(C(=O)COC(=O)/C=C/c2ccc(Br)o2)CC1 | -3% | 25µM* | / | -3 | /
O=C(CCC(=O)N1CCN(c2ccccn2)CC1)c1cccs1 | 7% | 12% | / | -8 | /
CC(C)NC(=O)c1cc(-c2ccco2)nn1-c1ccc(Cl)cc1 | 4% | 20µM* | ? | -10 | -1%
COc1ccc2c(c1)CCCN2C(=O)C1CCCN(S(=O)(=O)c2cccc3cccnc23)C1 (stereo unspecified) | / | / | / | 0 | /
CCn1c(N)nc2c1c(=O)n(C)c(=O)n2C | 6% | 17% | 1% | 2 | 1%
CCn1c(=O)c(=O)n(CC)c2cc(S(=O)(=O)Nc3ccc(C)cc3)ccc21 | -9% | 6% | 10µM* | -8 | 0%
CCOC(=O)C1=C(C)N=C2c3ccccc3C(=O)C2C1c1ccc(Cl)cc1 (stereo unspecified) | -4%[57.1 µM] | -16%[57.1 µM] | 3% | 4 | /
CCCCOc1ccccc1C(=O)Nc1nonc1-c1ccccc1 | -8% | -4% | / | -5 | /
NS(=O)(=O)c1ccc(-c2ccc(/C=C3\C(=O)Nc4ccccc43)o2)cc1 | / | / | 0% | / | /
CCOc1ccc(N2C(=O)CC(N3CCN(c4ccc([N+](=O)[O-])cc4)CC3)C2=O)cc1 (stereo unspecified) | -3% | 25µM* | 0% | -4 | -5%
CC1CCC2(CCC(=O)N2CCCOC(=O)c2ccccc2)CC1 (stereo unspecified) | / | / | / | -1 | /
